Results reported in PubChem BioAssay AID1159580 (chemical genetic matrix, 2015).
Screen size: about 5,500 compounds; about 2,000 (36%) were called active. Inconclusive results (about 18%) are left out. Rule as the data show it: active = normalized growth mostly below about 0.91 (no sharp cut-off); inconclusive = no clear call, values can overlap the other calls; inactive = mostly above about 0.92. This is one part of the list.

Test: chemical genetic growth profiling, strain panel (AID 1159580);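 also: tested at 20 µM; growth read once vehicle control cultures reached saturation at 30 °C; 1 = growth at the plate median or of vehicle wells; lower values mean less growth of the strain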
Details: S. cerevisiae deletion strains, growth OD

Measured: normalized growth

CC(=O)O[C@@H]1CC2C(C)(C)[C@H](O)C[C@H](O)[C@]2(C)C2CC[C@@]3(C)C(=CC(=O)O[C@H]3c3ccoc3)[C@@]21C (stereo not given in full)
inactive: locus YAL021C, strain ccr4, active compounds read low 0.977 | locus YAL026C, strain drs2, active compounds read low 0.988 | locus YAL030W, strain snc1, active compounds read low 1 | locus YBL061C, strain skt5, active compounds read low 1 | locus YBR009C, strain hhf1, active compounds read low 1.02 | locus YBR023C, strain chs3, active compounds read low 0.991 | locus YBR171W, strain sec66, active compounds read low 1.01 | locus YBR231C, strain swc5, active compounds read low 1 | locus YBR279W, strain paf1, active compounds read low 0.979 | locus YCL011C, strain gbp2, active compounds read low 0.969 | locus YCL016C, strain dcc1, active compounds read low 0.973 | locus YCL069W, strain vba3, active compounds read low 0.99 | locus YCR088W, strain abp1, active compounds read low 0.992 | locus YDL005C, strain med2, active compounds read low 0.981 | locus YDL040C, strain nat1, active compounds read low 0.99 | locus YDR001C, strain nth1, active compounds read low 0.979 | locus YDR069C, strain doa4, active compounds read low 0.983 | locus YDR137W, strain rgp1, active compounds read low 0.981 | locus YDR159W, strain sac3, active compounds read low 0.978 | locus YDR195W, strain ref2 0.989 | locus YDR297W, strain sur2, active compounds read low 0.98 | locus YDR334W, strain swr1, active compounds read low 0.977 | locus YDR335W, strain msn5, active compounds read low 0.973 | locus YDR392W, strain spt3, active compounds read low 0.914 | locus YEL003W, strain gim4, active compounds read low 1.01 | locus YEL037C, strain rad23, active compounds read low 0.99 | locus YEL061C, strain CIN8 (second series), active compounds read low 0.995 | locus YER015W, strain faa2, active compounds read low 0.976 | locus YER016W, strain bim1, active compounds read low 1.01 | locus YER111C, strain swi4, active compounds read low 0.978 | locus YER155C, strain BEM2 (second series), active compounds read low 1.04 | locus YFR010W, strain ubp6, active compounds read low 1.02 | locus YGL167C, strain pmr1, active compounds read low 0.991 | locus YGL173C, strain kem1, active compounds read low 1.05 | locus YGL227W, strain vid30, active compounds read low 0.986 | locus YGL240W, strain doc1, active compounds read low 1.03 | locus YGL253W, strain hxk2, active compounds read low 0.941 | locus YHR013C, strain ard1, active compounds read low 0.952 | locus YHR027C, strain rpn1, active compounds read low 0.979 | locus YHR142W, strain chs7, active compounds read low 0.945 | locus YJL092W, strain hpr5, active compounds read low 0.985 | locus YJL095W, strain BCK1 (second series), active compounds read low 0.991 | locus YJL115W, strain asf1, active compounds read low 0.963 | locus YJL129C, strain trk1, active compounds read low 0.994 | locus YJL154C, strain vps35, active compounds read low 0.981 | locus YJL164C, strain tpk1, active compounds read low 0.992 | locus YJL166W, strain qcr8, active compounds read low 1.02 | locus YKL160W, strain elf1, active compounds read low 0.981 | locus YKR026C, strain gcn3, active compounds read low 0.989 | locus YKR091W, strain srl3, active compounds read low 0.976 | locus YLL001W, strain dnm1, active compounds read low 0.998 | locus YLL026W, active compounds read low 0.996 | locus YLL041C, strain sdh2, active compounds read low 0.984 | locus YLR027C, strain aat2, active compounds read low 1.01 | locus YLR221C, strain rsa3, active compounds read low 1.03 | locus YLR258W, strain gsy2, active compounds read low 0.974 | locus YLR262C, strain YPT6 (second series), active compounds read low 0.967 | locus YLR320W, strain mms22, active compounds read low 1.02 | locus YLR342W, strain FKS1, active compounds read low 0.991 | locus YLR357W, strain rsc2, active compounds read low 0.984 | locus YLR370C, strain arc18, active compounds read low 0.983 | locus YLR384C, strain iki3, active compounds read low 0.978 | locus YML120C, strain ndi1, active compounds read low 1.01 | locus YMR058W, strain fet3, active compounds read low 1 | locus YMR125W, strain sto1, active compounds read low 0.991 | locus YMR129W, active compounds read low 0.972 | locus YMR205C, strain PFK2, active compounds read low 1.04 | locus YMR231W, strain pep5, active compounds read low 1 | locus YNL071W, strain lat1, active compounds read low 1 | locus YNL209W, strain ssb2, active compounds read low 0.968 | locus YNL248C, strain rpa49, active compounds read low 0.967 | locus YNL322C, strain KRE1 (second series), active compounds read low 1.01 | locus YNR049C, strain mso1, active compounds read low 0.961 | locus YOR001W, strain rrp6, active compounds read low 1.03 | locus YOR070C, strain gyp1, active compounds read low 0.989 | locus YOR080W, strain dia2, active compounds read low 0.986 | locus YOR083W, strain WHI5, active compounds read low 0.954 | locus YOR106W, strain vam3, active compounds read low 0.946 | locus YOR265W, strain rbl2, active compounds read low 0.991 | locus YOR270C, strain vph1, active compounds read low 0.926 | locus YOR290C, strain snf2, active compounds read low 0.942 | locus YPL051W, strain arl3, active compounds read low 0.994 | locus YPL078C, strain atp4, active compounds read low 0.988 | locus YPL106C, strain sse1, active compounds read low 0.975 | locus YPL240C, strain hsp82, active compounds read low 0.994
